This passage reports activation results from PubChem BioAssay AID1508602 (The Scripps Research Institute Molecular Screening Center, 2020).

Screen size: about 650,000 compounds; about 6,800 (1%) were called active. What follows is part of a selection rich in actives, with near analogues and random picks from the rest. A number with no mark means an inactive call. No stated cut-off is given here; in the data, active means activation above about 4.9%; inactive means the rest.

Sequence of G-protein coupled receptor 151 (Homo sapiens) (Q8TDV0 whole entry, looked up): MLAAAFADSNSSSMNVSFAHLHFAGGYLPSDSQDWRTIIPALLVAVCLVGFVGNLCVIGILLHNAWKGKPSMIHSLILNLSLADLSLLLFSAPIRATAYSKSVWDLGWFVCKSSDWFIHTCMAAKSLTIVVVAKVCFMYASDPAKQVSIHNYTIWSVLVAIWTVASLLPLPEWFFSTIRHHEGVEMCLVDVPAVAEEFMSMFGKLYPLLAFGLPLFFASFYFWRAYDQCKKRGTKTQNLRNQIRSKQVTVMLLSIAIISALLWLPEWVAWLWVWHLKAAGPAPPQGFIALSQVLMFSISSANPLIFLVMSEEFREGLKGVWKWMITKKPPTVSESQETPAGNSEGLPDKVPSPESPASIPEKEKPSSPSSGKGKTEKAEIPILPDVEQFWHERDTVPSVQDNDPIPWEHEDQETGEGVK

The assay addresses G-protein coupled receptor 151 (Homo sapiens) (UniProt Q8TDV0). The experiment in a line: activates the human receptor GPR151, primary screen, cell-based, PathHunter beta-arrestin, luminescence (AID 1508602).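 Further: 0% = median of compound wells and 100% = cells with positive control.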 As to conditions: PathHunter beta-arrestin GPR151 cells, at 11.2 µM, active compounds read high.
With `Cc1cc(C(=O)N2CCOCC2)c2ccccc2n1`, the activation is -0.327%. On to `CC(C)(C)c1ccc(S(=O)CC(O)CSc2nc(-c3cccs3)cc(-c3ccccc3)c2C#N)cc1` (stereo not drawn), for which the activation is 0.807%. For `Cc1cc(Nc2ccc(F)cc2)n2cnnc2n1`, the activation is 9.65% (active). The value for `Cc1ccc([N+](=O)[O-])cc1S(=O)(=O)Nc1cccc(N(C)C)c1` was 0.193%. The value for `CC(C)(C)C(=O)Nc1ccnn1C1CCN(Cc2ccccc2C(F)(F)F)CC1` was 0.711%. The result for `COc1cc(C=O)ccc1OCc1ccc(Br)cc1` reads -0.687%; that for `CCCNc1nc(Cl)nc2c1ncn2Cc1ccc(C(F)(F)F)cc1`, 0.16%; that for `Cc1nc(-c2cccc(NC(=O)C3CC(=O)c4ccccc43)c2)cs1` (stereo not drawn), 7.17% (active).

As for `CC(=O)c1cccc(-c2cccc(C(=O)Nc3ccc(N4CCOCC4)cc3)c2)c1`, the activation is -0.102%. The result for `O=C1N=C(N2CCN(c3ccc([N+](=O)[O-])cc3)CC2)S/C1=C/c1ccccc1` reads -0.706%; that for `CCOC(=O)c1cc2c(=O)n3ccccc3nc2n(Cc2ccco2)c1=NC(=O)c1ccc(Cl)cc1`, -0.357%. The result for `Cc1cnc(Nc2ccc(N3CCOCC3)cc2)nc1NCc1cccc(C(F)(F)F)c1` reads 6.5% (active); that for `Cc1nnc(SCc2ccc(CSc3nnc(C)n3N)cc2)n1N`, -2.22%; that for `Cc1cccc(Nc2nc(-c3ccc(I)cc3)cs2)c1`, -1.86%. The result for `O=C1N(CC2CCCCC2)CCN1c1ccc(C(F)(F)F)cn1` reads -0.812%; that for `CCN1CCCC1CNc1nc(=S)[nH]c2ccccc12` (stereo not drawn), 9.1% (active). Turning to `CCOc1ccc(-c2cc(C(=O)NCCCN3CCN(C)CC3)c3ccccc3n2)cc1`, the activation is 2.73%. The value for `Cc1ccc(S(=O)(=O)C2(C(=O)Nc3ccc([N+](=O)[O-])cn3)CC2)cc1` was 0.544%.

Turning to `COC(=O)c1cc2cc(N)ccc2s1`, the activation was 0.191%. The value for `CCCCOC(=O)c1ccc(NC(=O)C2C3C=CC(O3)C2C(=O)O)cc1` (stereo not drawn) was -1.25%; that for `S=C(NCc1ccccc1)NCc1nc2ccccc2[nH]1` was 1.09%.

Consider `Cc1ccc(Nc2cc(C)nc3nncn23)cc1`, for which the activation is -0.458%. Consider `CC(C)N(CCNC(=O)c1cccc(-c2cccs2)n1)C(C)C`, for which the activation was -1.28%.

With `COc1ccc(C2(C)NC(=O)N(CC(=O)NCCc3ccccc3)C2=O)cc1` (stereo not drawn), the activation is -0.0334%. The result for `CCCc1cc2c(=O)c(-c3ccc4c(c3)OCO4)coc2cc1O` reads 0.792%; that for `CCCOc1ccc(-c2ccc(-c3noc(-c4ccc(OCC)cc4)n3)cc2)cc1`, -1.32%; that for `CCC(=O)Nc1c(C(=O)Nc2ccccc2)oc2ccccc12`, -0.454%.

On to `COc1cccc(C2SCC(=O)N2c2cccc(C)c2)c1OC` (stereo not drawn), for which the activation was 5.36% (active). The value for `O=C(O)CNC(=O)/C=C\c1ccc(Cl)cc1` was 0.187%.

Regarding `COc1ccc(NC(=O)c2cc(S(=O)(=O)N3CCCCC3)ccc2F)cc1`, the activation was -0.423%.

Consider `Cc1ccc2c(c1)N(CC(=O)N1CCC(C)CC1)C(=O)c1cccnc1O2`, for which the activation is 5.35% (active).

Take `CC(C)CC(=O)Nc1ccc(NC(=O)CC(C)C)c(Cl)c1`: the activation is 0.466%. The value for `COc1ccc(-c2nnc(SCC(=O)NC(N)=O)o2)cc1` was 0.906%; that for `CC1CCN(CC(=O)Nc2ccccc2Cl)CC1` was 20.2% (active). The result for `COc1cccc(/C=N/NC(=O)CC23CC4CC(CC(C4)C2)C3)c1O` reads 0.719%; that for `COCCN(C)Cc1ccc(OCC(O)CN(C)Cc2ccccc2)cc1` (stereo not drawn), 2.19%; that for `COc1cccc(CNC(=O)CCC(=O)N2CC(C)Oc3ccc(C)cc32)c1` (stereo not drawn), 0.215%. The result for `CC1=C(C(=O)N2CCOCC2)C(c2ccc(Cl)cc2)C2=C(CC(C)(C)CC2=O)N1` (stereo not drawn) reads 0.141%.

As to `COCCOC(=O)C1=C(C)Nc2ccccc2S1`, the activation is 1.48%. The result for `CCCN1C(=O)C(NS(=O)(=O)c2ccc(N)cc2)(C(F)(F)F)C(C(=O)OC)=C1C` (stereo not drawn) reads 6.6% (active); that for `CC(C)=CCC/C(C)=C/C=N/Nc1ccc(S(N)(=O)=O)cc1[N+](=O)[O-]`, 1%. The value for `CC1CCCC(NCc2c(C(=O)O)n(Cc3ccc(Cl)cc3)c3ccccc23)C1C` (stereo not drawn) was 7.5% (active); that for `CCOC(=O)c1cccc(Nc2c(-c3ccccc3)c(=O)c2=O)c1` was -1.39%.

In the case of `CCCc1nnc(NC(=O)C(C)Oc2ccccc2)s1` (stereo not drawn), the activation was 0.536%. The value for `Nc1[nH]c(=O)[nH]c(=O)c1N=Nc1cccc(Br)c1` was -1.15%. The result for `COc1ccc(/C=N/N=C2/NC(=O)CS2)c(OC)c1` reads -0.156%.

Regarding `COc1cc(/C=N/NC(=O)c2cccs2)cc(OC)c1OC`, the activation is -1.73%.

Take `Cc1ccc(C2(C)NC(=O)N(CC(=O)c3ccc(Br)s3)C2=O)cc1` (stereo not drawn): the activation is 1.11%. The value for `COC(=O)c1sc(SC)nc1Nc1ccnc(Nc2ccc(N3CCOCC3)cc2OC)c1` was 0.519%; that for `CC(C)NC(=O)/C=C/c1ccccc1Cl` was 5.07% (active). The result for `O=[N+]([O-])c1ccc(OCc2nnc(SCCN3CCOCC3)n2-c2ccccc2)cc1` reads 0.574%. As to `COC(=O)c1cc(NC(=O)C2C3C=CC(C3)C2C(=O)O)cc(C(=O)OC)c1` (stereo not drawn), the activation was -0.454%. With `C/C(=N/N1CCN(Cc2ccc(C)cc2C)CC1)c1ccc([N+](=O)[O-])cc1`, the activation was 9.21% (active).

For the compound `CCOC(=O)c1ccc(CNC(=O)c2cc(CCc3ccccc3)no2)o1`, the activation is 0.0388%. In the case of `CC(C)(C)c1ccc(C(=S)NCCCn2ccnc2)cc1`, the activation was 1.31%. The result for `O=C(Nc1ccccc1)c1cnc(N2CCC(N3CCOCC3)CC2)s1` reads -1.62%; that for `Cc1ccc(-c2csc(Nc3ccccc3)n2)c(C)c1`, 0.521%; that for `COc1ccc(C2/C(=C(\O)c3ccc(F)cc3)C(=O)C(=O)N2CCCN2CCOCC2)cc1` (stereo not drawn), 1.83%. The result for `O=C(/C=C/c1ccccc1)c1ccc(O[C@@H]2O[C@H](CO)[C@@H](O)[C@H](O)[C@H]2O)cc1O` reads 0.684%. The result for `O=C(O)c1ccc(-c2nc(-c3cccs3)c(-c3cccs3)[nH]2)cc1` reads 1.43%.

Take `COc1cc(C2C3=C(CCCC3=O)NC3=C2C(=O)CCC3)cc(Cl)c1O`: the activation is 1.16%. The result for `Cn1c2ccccc2c2nnc(SCC(=O)Nc3ccc(NC(=O)C4CC4)cc3)nc21` reads 7.08% (active); that for `O=C(c1cc(COc2ccc3ncccc3c2)on1)N1C[C@@H]2CCC[C@H]1C2`, 0.767%. The value for `CCOC(=O)C1=C(C)N=c2s/c(=C\c3cccc(OC)c3OCC)c(=O)n2C1c1ccccc1OC(C)C` (stereo not drawn) was 2.86%.

For `CC(C)(C)S(=O)(=O)Nc1nccnc1-c1ccc2c(c1)OCO2`, the activation was -0.466%.

For `CCCCN(C)C(=O)C1(c2ccc(OC)cc2)CCOCC1`, the activation was 0.343%. Regarding `Cc1ccc(C2=NC(c3ccc(F)cc3)NC(c3cc(Cl)ccc3O)C2)cc1` (stereo not drawn), the activation was 1.41%. `Cn1cnnc1Sc1nc2c(c(=O)n(C)c(=O)n2C)n1Cc1ccc(F)cc1`: the activation is -1.79%. The value for `c1ccc(-c2ccc(OCCCNCCN3CCOCC3)cc2)cc1` was 7.78% (active); that for `COc1ccc(CN2CCOc3ccc(C(C)(O)CN(C)C)cc3C2)c(Cl)c1OC` (stereo not drawn) was -0.16%; that for `Cc1cccc(CN2CCC(n3nccc3NC(=O)C(C)(C)C)CC2)c1` was -0.39%. The result for `CC(C)(C)c1cnnn1-c1ccc(C(=O)/C=C\c2ccco2)cc1` reads 0.0135%; that for `COc1cc([N+](=O)[O-])ccc1NC(=O)C1CCCC1`, 0.251%; that for `O=C(N/N=C/c1cc(Cl)ccc1O)c1cc(-c2ccccc2)n[nH]1`, 5.58% (active). The result for `Cc1cccc(CNc2nc3nc(C)cc(C)n3n2)c1` reads -0.819%; that for `Cc1ccc(CNC(=O)CN2C(=O)C3C4C=CC(C4)C3C2=O)o1` (stereo not drawn), 0.668%; that for `OC(COc1ccccc1F)CN1CCOCC1` (stereo not drawn), 0.198%.

As for `CC(C(=O)NCCN1CCOCC1)n1c2ccccc2c2cn[nH]c(=O)c21` (stereo not drawn), the activation was 6.21% (active). Regarding `CCCCn1c(N)c(N(CC(C)C)C(=O)CCC(=O)O)c(=O)[nH]c1=O`, the activation was -0.868%. The result for `Cc1cccc(C)c1-n1c(N)c(C(=O)NCc2ccccc2)sc1=S` reads -0.178%; that for `COC(=O)c1c(NC(=O)/C(C#N)=C/c2cccs2)sc2c1CCCC2`, -2.04%.

Take `Cc1ccc(Nc2nc(-c3ccccn3)cs2)cc1C`: the activation is 11.2% (active). Consider `CCOC(=O)c1c(NC(=O)c2cc(S(N)(=O)=O)c(Cl)cc2Cl)sc2c1CCC(C)C2` (stereo not drawn), for which the activation is 0.0074%. The result for `CC1(c2ccc3ccccc3c2)NC(=O)N(CC(N)=O)C1=O` (stereo not drawn) reads -0.0365%; that for `CCNc1nc(NC(C)C)nc(OCCOC(C)=O)n1`, 5.11% (active); that for `COc1ccc2c(=O)c(C(=O)O)c[nH]c2c1`, -1.56%. Consider `COc1cc(/C=N/n2nnnc2N)ccc1OCCC(C)C`, for which the activation is 1.35%. The value for `Oc1ccc(-c2n[nH]c(=S)o2)cc1` was -2.2%; that for `O=C(C(Cc1ccccc1)N1Cc2ccccc2C1=O)N1CCOCC1` (stereo not drawn) was -0.15%; that for `Cc1cc(N2CCOCC2)ccc1/C=C1\C(=O)NC(=S)N(c2ccccc2)C1=O` was 0.368%.

`CC12CCC(C(=O)Nc3cc(Cl)ccc3Cl)(CC1=O)C2(C)C` (stereo not drawn): the activation is -0.262%.

Regarding `Cn1ncc2c(NNC(=O)Cc3cccc4ccccc34)ncnc21`, the activation is 6.03% (active).

`NC(=O)c1c(NC(=O)c2ccccc2F)sc2c1CCCCCC2`: the activation was 1.12%.
